From PubChem BioAssay (Tox21)
Values joined by “and” are separate entries in the source; they are usually repeats but may differ in a detail not shown here. Equal entries are not always repeated. Records with an inconclusive call do not appear. Active and inactive are the calls of the source. Unless noted, the call rests on the fitted dose curve.

Columns and labels:
[1] = qHTS assay to identify small molecule agonists of the NFkB signaling pathway - cell viability counter screen (AID 1159515); further: series mostly up to about 61 µM; on the % scale 0 is the no-effect control and ±100 the full control effect; nearly all actives have a fitted effect of over 55% in size
Outline: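 Parallel cytotoxicity counter screen in ME-180 cells carrying an NFkB-response-element beta-lactamase reporter, 2,000 cells/well. Compound exposure lasted 5 hr at 37 C, 5% CO2. Cell viability was quantified by CellTiter-Glo luminescence.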

[2] = molecular target: Nuclear receptor ROR-gamma (Homo sapiens) (UniProt P51449); assay: qHTS assay to identify small molecule antagonists of the retinoid-related orphan receptor gamma (ROR-gamma) signaling pathway (AID 1159521; active means well fitted curve in the direction sought with a large enough effect in the repeat runs; an effect the other way counts as inactive or inconclusive; further: nearly all actives have a fitted effect of over 50% in size; further: potency means the concentration at half of the fitted maximal effect;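 on activity change, negative = inhibition: CHO cells with doxycycline inducible ROR-gamma driving an RORE luciferase reporter; top concentration of the series differs between compounds; on the % scale 0 is the no-effect control and ±100 the full control effect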)
Outline: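 Readout: ONE-Glo luciferase luminescence, 30 min at room temperature. System: Tet-on RORγ CHO, RORE-LUC. Sequence: compound 2 h, doxycycline 1 uM final, 16 h at 37 C.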

[3] = qHTS assay to identify small molecule agonists of the AP-1 signaling pathway - cell viability counter screen (AID 1159525); further: nearly all actives have a fitted effect of over 55% in size
Outline: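 Each titration point was normalised to DMSO and tetra n-octyl ammonium bromide controls. The read was Cell Titer Glo luminescence after 30 min at RT, following 5 h compound exposure of ME-180 AP-1-bla cells at 37 °C.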

[4] = qHTS assay to identify small molecule antagonists of the vitamin D receptor (VDR) signaling pathway - cell viability counter screen (AID 743225; active means well fitted curve in the direction sought with a large enough effect in the repeat runs; an effect the other way counts as inactive or inconclusive; further: on the % scale 0 is the no-effect control and ±100 the full control effect; nearly all actives have a fitted effect of over 50% in size)
Outline: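 Cytotoxicity toward the VDR-bla HEK 293T line was scored by ATP-based CellTiter-Glo luminescence, read in the wells already used for the beta-lactamase readout after 16 h compound treatment under 3 nM 1-alpha,25-dihydroxyvitamin D3 stimulation.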

[5] = qHTS assay to identify small molecule agonists of the endoplasmic reticulum stress response signaling pathway - cell viability counter screen (AID 1159517);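 further: HeLa cells carrying an ER stress response element beta-lactamase reporter; series mostly up to about 61 µM; on the % scale 0 is the no-effect control and ±100 the full control effect; nearly all actives have a fitted effect of over 50% in size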
Outline: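 Cytotoxicity of test compounds toward ESRE-bla HeLa cells was assessed after 5 hr exposure. The luminescent CellTiter-Glo signal was measured 30 min after reagent addition.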

[6] = qHTS assay to identify small molecule antagonists of the retinoid-related orphan receptor gamma (ROR-gamma) signaling pathway - cell viability counter screen (AID 1159520; active means well fitted curve in the direction sought with a large enough effect in the repeat runs; an effect the other way counts as inactive or inconclusive; further: on the % scale 0 is the no-effect control and ±100 the full control effect; nearly all actives have a fitted effect of over 50% in size)
Outline: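 Tet-on ROR gamma CHO cells (1,000/well) were plated 4 hr, given compounds in DMSO for 2 hr at 37 C, then induced with 1 uM final doxycycline for 16 hr. Viability was read as ATP by CellTiter-Glo luminescence after 30 min.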

[7] = qHTS assay to identify small molecule agonists of the AP-1 signaling pathway (AID 1159526); further: on the % scale 0 is the no-effect control and ±100 the full control effect
[8] = molecular target: Retinoic acid receptor RXR-alpha (Homo sapiens) (UniProt P19793); assay: qHTS assay to identify small molecule agonists of the RXR signaling pathway (AID 1159527); further: on the % scale 0 is the no-effect control and ±100 the full control effect; nearly all actives have a fitted effect of over 35% in size
Outline: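 Reporter activation is measured as beta-lactamase activity via FRET substrate cleavage (emission 460/530 nm) in HEK 293T cells expressing an RXR-alpha-driven bla construct, following 16 hr compound exposure at 37 C.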

[9] = qHTS assay to identify small molecule agonists of the vitamin D receptor (VDR) signaling pathway - cell viability counter screen (AID 743224; active means well fitted curve in the direction sought with a large enough effect in the repeat runs; an effect the other way counts as inactive or inconclusive; further: nearly all actives have a fitted effect of over 50% in size; further: potency means the concentration at half of the fitted maximal effect; on activity change, negative = cytotoxicity: series mostly up to about 63 µM; on the % scale 0 is the no-effect control and ±100 the full control effect)
Outline: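 Compounds were pin-transferred onto VDR-bla cells plated 4 h earlier; following 16 h incubation at 37C, cell viability was quantified by CellTiter-Glo luminescence after 30 min at room temperature.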

Chain of Retinoic acid receptor RXR-alpha (Homo sapiens) (P19793 whole entry, looked up): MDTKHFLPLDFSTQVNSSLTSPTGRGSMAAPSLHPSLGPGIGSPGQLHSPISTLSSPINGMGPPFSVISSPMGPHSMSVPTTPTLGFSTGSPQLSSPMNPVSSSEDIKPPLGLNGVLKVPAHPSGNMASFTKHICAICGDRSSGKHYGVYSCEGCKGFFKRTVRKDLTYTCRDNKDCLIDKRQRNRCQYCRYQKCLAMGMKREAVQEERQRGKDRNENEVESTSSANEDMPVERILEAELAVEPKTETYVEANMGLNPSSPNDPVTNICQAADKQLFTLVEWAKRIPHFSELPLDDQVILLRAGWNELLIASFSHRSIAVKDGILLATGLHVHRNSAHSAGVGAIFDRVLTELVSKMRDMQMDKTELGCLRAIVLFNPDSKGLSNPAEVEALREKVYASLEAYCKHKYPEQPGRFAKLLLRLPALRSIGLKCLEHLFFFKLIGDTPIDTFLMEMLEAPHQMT

C=CC(=O)OCCOCCOCCOCCOC(=O)C=C
active: Potency [2] 12.3 µM and 8.56 µM
inactive: Potency [1] | Potency [3]

COc1cc2nc(N3CCN(C(=O)C4COc5ccccc5O4)CC3)nc(N)c2cc1OC (configuration not stated)
inactive: Potency [4] | Potency [1] | Potency [5] | Potency [6] | Potency [3] | Potency [7] | Potency [8]

CCCCC/C=C\C/C=C\CCCCCCCC(=O)NC(C)c1ccccc1 (configuration not stated)
inactive: Potency [9] | Potency [4] | Potency [1] | Potency [5] | Potency [6] | Potency [2] | Potency [7]

O=C(NCC1CN(c2ccc(N3CCOCC3=O)cc2)C(=O)O1)c1ccc(Cl)s1 (configuration not stated)
inactive: Potency [4] | Potency [1] | Potency [5] | Potency [6] | Potency [3] | Potency [7] | Potency [8]

CN(C)c1ccc(/C=C/c2ccc([N+](=O)[O-])cc2)cc1
inactive: viability change, negative = cytotoxic [4] 7.13% [at 6.95 µM] | activity, negative = cytotoxic [1] -0.218% [at 6.95 µM] | activity change, negative = cytotoxicity [5] 15.7% [at 6.95 µM] | activity, negative = cytotoxicity [6] 1.18% [at 8.39 µM] | activity change, negative = inhibition [2] 127% [at 8.39 µM] | activation [7] -11.3% [at 6.97 µM] | activation [8] -7.68% [at 6.98 µM]

O=C(OCCCCCCOC(=O)c1ccccc1)c1ccccc1
inactive: Potency [4] | Potency [1] | Potency [6] | Potency [2] | Potency [3]
active: Potency [9] 43.6 µM
